High-throughput results: PubChem BioAssay, National Center for Advancing Translational Sciences (NCATS)
Many of the other results were omitted from the sample, so hits are more common in it than they were.
RECQ1 inh: qHTS Assay for Inhibitors of RecQ-Like Dna Helicase 1 (RECQ1) | RECQ1 DNA unwinding, red fluorescence kinetic read | Potency, µM (series often up to 57.3 µM), for inactives: at the top dose activity, negative = inhibition, hits mostly inhibitors | actives 0.54% (n = 240,000) | AID 2549, 2010;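 further: plate controls were vehicle for no effect and no enzyme for full effect; nearly all actives have a fitted effect of over 30% in size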
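50 nM RECQ1T1 preincubated 15 min with compound in Tris pH 8.0 buffer with MgCl2, DTT, Tween-20 and 2.5 ug/ml poly(dI-dC); started with 200 nM TAMRA/BHQ-2 forked duplex and 2 mM ATP. Unwinding read as fluorescence (525/598 nm), two reads 2 h apart.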
BLM helicase inh: qHTS Assay for Inhibitors of Bloom's syndrome helicase (BLM); RecQ-like DNA helicase BLM (Homo sapiens), P54132; recombinant BLM DNA unwinding, fluorescence dequenching; Potency, µM (top dose mostly 56.1 µM), inactives show at the highest dose activity change, negative = inhibition, most hits filed as inhibitors; actives 0.2% (n = 350,000); AID 2528, 2010;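 further: plate controls were vehicle for no effect and no enzyme for full effect; nearly all actives have a fitted effect of over 35% in size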
APE1 inh: qHTS Assay for Inhibitors of the Human Apurinic/apyrimidinic Endonuclease 1 (APE1); Potency, µM (doses to about 65.8 µM), for the others: top-dose activity change, negative = inhibition, most hits filed as inhibitors; actives 0.35% (n = 350,000); AID 2517, 2012; recombinant APE1, TAMRA/BHQ-2 abasic DNA cleavage fluorescence;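 further: plate controls were vehicle for no effect and reference inhibitor for full effect; nearly all actives have a fitted effect of over 55% in size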
Target sequence (P27695 whole entry, looked up): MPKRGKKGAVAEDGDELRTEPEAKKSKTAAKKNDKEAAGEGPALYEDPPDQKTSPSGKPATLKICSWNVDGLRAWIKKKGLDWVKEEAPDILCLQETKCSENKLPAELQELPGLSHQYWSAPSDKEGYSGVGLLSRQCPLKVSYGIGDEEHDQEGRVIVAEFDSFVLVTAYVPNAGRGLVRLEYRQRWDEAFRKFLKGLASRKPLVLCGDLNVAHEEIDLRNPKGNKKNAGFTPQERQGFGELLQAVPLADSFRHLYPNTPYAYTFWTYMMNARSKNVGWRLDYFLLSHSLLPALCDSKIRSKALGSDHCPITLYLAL
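Enzyme (0.75 nM final) and test compound are incubated 15 min at room temperature before adding 50 nM quenched THF abasic-site duplex. Cleavage dequenches TAMRA, followed at 525/598 nm over three reads one minute apart.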
L3MBTL1 inh: qHTS Assay for the Inhibitors of L3MBTL1; Lethal(3)malignant brain tumor-like protein 1 (Homo sapiens), Q9Y468; AlphaScreen L3MBTL1–H3K9me1 peptide binding; Potency, µM (titrated, usually from 57.1 µM), inactives show top-dose activity, negative = inhibition, most hits filed as inhibitors; actives 0.66% (n = 230,000); further: nearly all actives have a fitted effect of over 60% in size
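L3MBTL1 (50 nM) pre-complexed 30 min with biotinylated H3(1-15)K9me1 peptide (75 nM), then compounds added for 30 min at room temperature; AlphaScreen streptavidin donor/nickel chelate acceptor beads (10 ug/mL final) read after 30 min dark incubation.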
JMJD2E inh: qHTS Assay for Inhibitors of Human Jumonji Domain Containing 2E (JMJD2E) | JMJD2E catalytic domain, FDH-coupled NADH fluorescence (FDH is formaldehyde dehydrogenase) | Potency, µM (titrated, usually from 57.1 µM), inactives show at the highest dose activity change, negative = inhibition, hits mostly inhibitors | actives 1.6% (n = 230,000) | AID 2147, 2009; active means well fitted inhibition curve with a large enough effect, not every such curve was filed as active; inconclusive means small, poorly fitted or top-dose-only effect, or another doubt; inactive means no such curve, though single readings can be large or run the other way;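 further: 0% = wells with enzyme and -100% = buffer wells without enzyme; nearly all actives have a fitted effect of over 50% in size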
Target sequence (B2RXH2 1-337 limits assumed): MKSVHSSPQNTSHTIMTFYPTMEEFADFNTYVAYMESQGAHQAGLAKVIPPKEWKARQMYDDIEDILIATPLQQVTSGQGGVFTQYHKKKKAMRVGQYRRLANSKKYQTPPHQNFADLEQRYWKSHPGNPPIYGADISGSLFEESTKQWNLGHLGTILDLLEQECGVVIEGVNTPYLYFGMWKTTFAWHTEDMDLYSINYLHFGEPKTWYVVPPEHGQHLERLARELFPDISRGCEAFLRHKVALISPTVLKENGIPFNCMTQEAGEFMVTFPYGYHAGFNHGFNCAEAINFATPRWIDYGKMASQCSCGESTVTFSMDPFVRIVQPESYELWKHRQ
Numbers without * were called inactive; ! = a repeat was not active. Unless noted, the call rests on the fitted dose curve; in most records, active means well fitted curve in the direction sought with a large enough effect; inconclusive means small, poorly fitted or top-dose-only effect, or another doubt; inactive means no such curve, though single readings can be large; an effect the other way counts as inactive or inconclusive. Unless noted, on the % scale 0 is the no-effect control and ±100 the full control effect; potency means the concentration at half of the fitted maximal effect.

`CCCCCCCCCCCCCCCC(=O)C1=C(O)C(CO)OC1=O` (centres undefined) gave RECQ1 inh 35.5µM* and APE1 inh inconclusive.
For NC(=O)COC(=O)c1ccc(Cl)c(S(=O)(=O)N2CCCCCC2)c1 the results were RECQ1 inh -16.6%, BLM helicase inh -1.9%, APE1 inh -2.3% and JMJD2E inh -2.0%.
`CN1CCN(CCC(=O)N/N=C/c2cc([N+](=O)[O-])ccc2O)CC1` gave RECQ1 inh inactive, BLM helicase inh -5.4%, APE1 inh 9.4%, L3MBTL1 inh -29.8% and JMJD2E inh 0.891µM*.
Screening C[C@H]1c2cccc(O)c2C(O)=C2C(=O)[C@]3(O)C(O)=C(C(N)=O)C(=O)C(N(C)C)[C@@H]3[C@@H](O)C21 (some centres undefined) returned RECQ1 inh inactive, APE1 inh 4.3% and JMJD2E inh inconclusive.
For CC12CCC(C(=O)N/N=C/c3ccc(O)cc3O)(OC1=O)C2(C)C (centres undefined) the results were RECQ1 inh -0.6%, BLM helicase inh -5.0%, APE1 inh 4.7%, L3MBTL1 inh -21.3% and JMJD2E inh 25.1µM*.
Screening CC(=O)c1nn(-c2ccccc2)cc1C(=O)c1cccc(Br)c1 returned RECQ1 inh -2.5%, BLM helicase inh 2.7%, APE1 inh 10.9%, L3MBTL1 inh 3.9% and JMJD2E inh 7.3%.
Cc1ccc(S(=O)(=O)N2CCN(C(=O)CSc3ncn[nH]3)CC2)cc1 was read as APE1 inh 8.9% and L3MBTL1 inh 1.1%.
`Brc1ccc2c(c1)OCCOCCOc1cc(Br)ccc1OCCOCCOCCO2` gave RECQ1 inh -10.3%, BLM helicase inh 15.8µM*, APE1 inh -0.2%, L3MBTL1 inh 3.5% and JMJD2E inh 5.0%.
For O=c1c(O[C@H]2O[C@@H](CO)[C@H](O)[C@@H](O)[C@@H]2O)c(-c2ccc(O)cc2)oc2cc(O)cc(O)c12 the results were APE1 inh 21.2µM* and L3MBTL1 inh -13.0%.
For O=c1c(O[C@@H]2O[C@H](CO)C(O)C2O)c(-c2ccc(O)c(O)c2)oc2cc(O)cc(O)c12 (some centres undefined) the results were APE1 inh -32.8% and L3MBTL1 inh 14.1µM*.
For COc1ccc(NC(=O)CSc2nc(-c3ccco3)cc(C(F)(F)F)n2)cc1OC the results were BLM helicase inh -1.2%.
`Cc1sc2c3ccsc3ccc2[n+]1C` gave RECQ1 inh -5.7%, BLM helicase inh -7.0%, APE1 inh 11.7% and JMJD2E inh 25.1µM*.
c1nc(NC2CCCCCC2)c2[nH]cnc2n1 was read as RECQ1 inh -1.8%, BLM helicase inh 3.7%, APE1 inh 141µM*, L3MBTL1 inh -12.8% and JMJD2E inh -12.0%.
For O=c1cc(-c2ccccc2O)oc2cc(O)ccc12 the results were RECQ1 inh -11.6%, BLM helicase inh -12.2%, APE1 inh 14.4% and JMJD2E inh -2.1%.
For CCCc1ccc(/C=C2\C(=O)c3ccccc3C(O)=C2C(=O)OCC)cc1 the results were RECQ1 inh inactive, BLM helicase inh -12.1%, APE1 inh -2.0%, L3MBTL1 inh -17.6% and JMJD2E inh 17.8µM*.
Screening O=C(NC1CCCCC1)C1CCN(S(=O)(=O)c2cccc3nonc23)CC1 returned BLM helicase inh -1.8% and APE1 inh 19.8%.
For CC1=CC(C)(C)Nc2ccc(OC(=O)c3ccco3)cc21 the results were RECQ1 inh -0.1%, BLM helicase inh -5.8%, APE1 inh 8.8%, L3MBTL1 inh -13.9% and JMJD2E inh -5.5%.
For COc1cc(O)c2c(c1)C(=O)c1cc(C)cc(O)c1C2=O the results were RECQ1 inh -0.2%, BLM helicase inh 1.1%, APE1 inh -7.2% and JMJD2E inh inconclusive.
For CC(=O)Nc1nc2cc(C(N)=O)ccc2s1 the results were APE1 inh 5.3% and L3MBTL1 inh 2.3%.
Screening Cc1cc(C(C)(C)C)c(O)c(C(C)(C)C)c1 returned RECQ1 inh -10.6%, BLM helicase inh 0.7%, APE1 inh 5.2%, L3MBTL1 inh 7.1% and JMJD2E inh 4.8%.
Screening O=C(CCCCCNC(=O)c1ccccc1)N/N=C/c1ccccc1O returned RECQ1 inh -9.7%, BLM helicase inh 4.3%, APE1 inh -7.3%, L3MBTL1 inh 9.9% and JMJD2E inh 25.1µM*.
Screening O=C(/C=C/c1ccc(F)cc1)c1ccc(N2CCOCC2)cc1 returned RECQ1 inh -1.8%, BLM helicase inh -4.7%, APE1 inh -2.3%, L3MBTL1 inh -3.1% and JMJD2E inh -11.6%.
Screening O=C(c1cc(-c2ccccc2)on1)N1CCCc2ccccc21 returned RECQ1 inh -11.6%, BLM helicase inh -15.4%, APE1 inh 2.9%, L3MBTL1 inh 28.4% and JMJD2E inh 2.0%.
Screening Nc1ccccc1N=Nc1ccccc1N returned BLM helicase inh -3.0%, APE1 inh 16.1% and L3MBTL1 inh 8.91µM*.
For Nc1nc(CN2CCCCCC2)nc(Nc2ccccc2)n1 the results were RECQ1 inh -20.7%, BLM helicase inh 1.3%, APE1 inh -2.7%, L3MBTL1 inh 28.2µM* and JMJD2E inh inconclusive.
For O=C(/C=C/c1ccccc1)NC(=S)NNC(=O)c1cnccn1 the results were RECQ1 inh -1.8%, BLM helicase inh -6.9%, APE1 inh -1.9% and JMJD2E inh 8.91µM*.
